Among all 3,300 compounds or so, about 1,400 (42%) were called active.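 How the source made its calls: active means mean inhibition across replicates above the hit cutoff derived for the earlier primary screen (cut at about 22% in these data); inactive means the rest.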 So high a share suggests a set chosen from earlier hits. These entries were drawn from the full list.
Biological target: Protein arginine N-methyltransferase 1 (Homo sapiens) (UniProt Q99873)
Test: human PRMT1 activity-probe blockers, retest – biochemical, fluorescence polarization, triplicate, confirmation (AID 687036)
Conditions: recombinant His-PRMT1, activity-based probe fluorescence polarization; at 2.79 µM; active compounds read high

Protein arginine N-methyltransferase 1 (Homo sapiens), sequence (Q99873 whole entry, looked up): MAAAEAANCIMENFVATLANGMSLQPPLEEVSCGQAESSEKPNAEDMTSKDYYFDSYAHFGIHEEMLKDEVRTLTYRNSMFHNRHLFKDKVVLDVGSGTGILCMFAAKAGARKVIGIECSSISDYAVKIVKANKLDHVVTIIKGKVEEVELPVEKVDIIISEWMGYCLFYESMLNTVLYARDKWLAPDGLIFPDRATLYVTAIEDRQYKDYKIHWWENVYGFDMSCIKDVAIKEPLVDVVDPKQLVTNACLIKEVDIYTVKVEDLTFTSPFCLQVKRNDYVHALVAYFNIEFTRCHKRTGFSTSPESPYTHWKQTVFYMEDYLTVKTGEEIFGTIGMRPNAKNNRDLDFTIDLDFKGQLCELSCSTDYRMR

inhibition, inactive:
O=C(COC(=O)Cn1cnc2ccccc21)Nc1cccc2c1C(=O)c1ccccc1C2=O 4.11%
Clc1cccc(-c2nc3nc4ccccc4nc3n2Cc2ccco2)c1 19.7%
Cc1nnc(SCC2=C(C(=O)O)N3C(=O)C(NC(=O)Cn4nc(C)c(Cl)c4C)C3SC2)s1 (stereo unspecified) 6.51%
CN(C)c1ccc(C(CC(=O)O)C(=O)O)cc1 (stereo unspecified) 5.11%
CCC(c1nnnn1Cc1ccco1)N(CCc1ccccc1)Cc1cc2ccc(OC)cc2[nH]c1=O (stereo unspecified) 5.74%
Cc1cccc(Oc2c([N+](=O)[O-])c(=O)n(C)c3ccccc23)c1 9.75%
Cc1cccc2cc3c(N)c(C(=O)N4CCCc5ccccc54)sc3nc12 -2.12%
COc1ccc(NC2=CC(=S)NC(C)(C)C2)cc1 -3.18%
Cc1nc2sc(C(c3ccco3)N3CCOCC3)c(O)n2n1 (stereo unspecified) 7.49%
Cc1ccc(NC(=O)c2cc(-c3ccc(C)o3)nc3ccccc23)nc1 10.3%
CCc1n[nH]c(=S)n1/N=C/c1c[nH]c2ccc(Br)cc12 18%
CCc1ccc(NC2Nc3cc(C)nn3S2)cc1 (stereo unspecified) 6.49%
CCc1ccc(-n2c(=S)sc3c(=O)n(-c4ccccc4OC)c(=S)[nH]c32)cc1 14.1%
Cc1cccc(NC(=O)c2nc(S(=O)(=O)Cc3ccccc3)ncc2Cl)c1 16.1%
Nc1c(C(=O)c2cccs2)sc2nsc(SCCN3CCCCC3)c12 -5.21%
OCCn1c(-c2ccccc2)csc1=Nc1ccccc1 -0.19%
Cc1cc(C)cc(C(=O)NC2C(=O)N3C(C(=O)O)=C(CSc4nnc(C)s4)CSC23)c1 (stereo unspecified) 15.9%
Cc1cc(NC(=O)C(C)SCC(=O)Nc2cccc(S(=O)(=O)N3CCCCCC3)c2)no1 (stereo unspecified) -0.11%
CCOC(=O)c1ccc(N2C(=O)CC(N3CCC(C(=O)OCC)CC3)C2=O)cc1 (stereo unspecified) 1.87%
CSc1c(SCc2ccccc2)cnn(Cc2ccccc2)c1=O 18.4%
COc1ccc(NC(=O)c2ccc(C#CC(C)(C)O)cc2)cc1 3.21%
O=C(CN1C(=O)S/C(=C\c2ccccc2F)C1=O)NCCCn1ccnc1 -3.11%
O=C(CN1CCN(c2ccc(O)cc2)CC1)NC1CCCc2ccccc21 (stereo unspecified) -0.09%
O=c1/c(=C/c2ccc(CNS(=O)(=O)c3ccccc3)o2)sc2n1CCN=2 -3.63%
Cc1ccc(OS(=O)(=O)c2ccc(-c3csc(C)n3)s2)c(C)c1 8.35%
c1ccc(Cc2c(-c3ccco3)nc3c4ccccc4ccn23)cc1 9.04%
COc1ccc(-c2cc3c(c4c2ccn4C)C2CCC3C2)cn1 (stereo unspecified) -5.46%
Cc1cccc(N2CCN(C(=O)/C=C/c3ccco3)CC2)c1C 7.17%
COc1ccc(NC(=O)CN(C)C(=O)c2cc(-c3ccc(C)o3)nc3ccccc23)cc1 13.6%
CC(C(=O)Nc1ccc(O)c(C(=O)O)c1)N1C(=O)/C(=C/c2cccs2)SC1=S (stereo unspecified) 12%
O=C(Nc1cccc(F)c1)c1cc(-c2ccco2)nc2ccccc12 3.51%
N#CC1(Nc2ccc3c4c(cccc24)CC3)CCCCC1 10.2%
O=C(CC1N=C2c3ccccc3N=C(SCc3ccccc3Cl)N2C1=O)NCc1ccco1 (stereo unspecified) 5.28%
Cc1ccc(-n2nc(-c3ccco3)cc2C(=O)NCc2cccnc2)cc1 19.5%
CC1CCN(C(=S)c2ccc(-c3ccc(Cl)cc3Cl)o2)CC1 4.49%
CO/N=C(\C(=O)N[C@@H]1C(=O)N2C(C(=O)O)=C(COC(C)=O)CS[C@H]12)c1csc(N)n1 (stereo in doubt) 11.4%
Cc1ccc(CNC(=O)CCS(=O)(=O)c2ccc3c(c2)CC(C)N3C(=O)C2CC2)o1 (stereo unspecified) 5.73%
Cc1ccccc1-n1c(SCC(=O)Nc2cccc3ccccc23)nc(O)cc1=O 2.26%
CC(C)(C)NC(=O)COc1ccc(CNc2ccc3[nH]c(=O)[nH]c3c2)cc1 4.62%

inhibition, active:
Cn1sc(=O)c2cc(S(=O)(=O)NC3CC3)ccc21 32%
Cc1ccc(-c2nn(-c3ccccc3)cc2CN(Cc2ccccc2)C(=O)CCC(=O)O)o1 21.8%
COc1cc(NC(=S)N2CCCC(C)C2)c(OC)cc1Cl (stereo unspecified) 44.5%
c1ccc(CN2CCC(N=C3NN=C(c4ccc5c(c4)OCCO5)CS3)CC2)cc1 27.8%
O=c1ccc2c(-c3ccccc3S(=O)(=O)O)c3ccc(O)c(O)c3oc-2c1O 66.2%
C=CCn1c(=S)[nH]c2scc(-c3ccco3)c2c1=O 56.8%
Cc1ccc(SC(CC(=O)c2ccc(C(C)(C)C)cc2)C(=O)O)cc1 (stereo unspecified) 80.3%
CCOC(=O)c1cc2n(c1N)-c1ccccc1C2=O 116%
CSc1nc(C)cc(SC(C(C)=O)C(=O)Nc2ccccc2)n1 (stereo unspecified) 22.5%
COC(=O)c1ccc(NCc2cc(O)ccc2O)cc1 22.6%
O=C(CSc1cccc[n+]1[O-])c1ccc(-c2ccccc2)cc1 25.6%
COC(=O)C[n+]1cccc2ccccc21 32.6%
Cc1cc2nc3c(=O)[nH]c(=O)nc-3n(C[C@H](O)[C@H](O)[C@H](O)CO)c2cc1C 146%
c1ccc(C(=NNc2nc3ccccc3s2)c2ccccn2)cc1 22.1%
O=C1C=CC(=O)N1c1ccc(N2CCCCC2)cc1 82.8%
O=C(Nc1ccccc1)c1nnsc1S(=O)(=O)c1ccc(Cl)cc1 79.7%
COc1ccc(C2CC(c3cccs3)=Nc3ccccc3S2)cc1OC (stereo unspecified) 48.6%
N#Cc1ccccc1S(=O)(=O)N1CCN(Cc2c(O)ccc3ccccc23)CC1 33.1%
CC1=C(C)CC2C(=O)N(c3cccc4ccccc34)C(=O)C2C1 (stereo unspecified) 54.1%
COC(=O)c1ccccc1SC1CC(=O)N(c2cccc(C)c2)C1=O (stereo unspecified) 23.1%
COC(=O)/C=C\C(=O)Nc1cccc([N+](=O)[O-])c1 87.6%
Cc1ccc(N2C(=O)CC(Sc3ncn[nH]3)C2=O)cc1 (stereo unspecified) 24.3%
